The nature of assay [1]: A CellTox Green Cytotoxicity Assay to monitor cytotoxicity in HEK293 cells - 40 hour (AID 1224871). Also: nearly all actives have a fitted effect of over 45% in size. Also: potency is read from the fitted curve at half-maximal effect. The gist of the method:
(§1)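 Tox21 screen in HEK293: membrane-impermeant cyanine dye fluoresces on binding dead-cell DNA; compound pinned 5 h post-seeding, plates held at 37 C, signal read repeatedly through 40 h.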

Assay [2] is described as follows: qHTS RealTime-Glo MT Cell Viability Assay in HEK293 cells - 16 hour (AID 1224872). Also: nearly all actives have a fitted effect of over 50% in size. Also: potency is read from the fitted curve at half-maximal effect. Summed up:
(§2)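 Quantitative high-throughput screen of the Tox21 10K library in HEK293: cells and RealTime-Glo reagents plated together, compound added at 5 h, luminescence monitored through 40 h at 37 C.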

A short description of assay [3]: A CellTox Green Cytotoxicity Assay to monitor cytotoxicity in HEK293 cells - 24 hour (AID 1224875). Also: nearly all actives have a fitted effect of over 45% in size. Also: potency is read from the fitted curve at half-maximal effect. The gist of the method:
as §1

The nature of assay [4]: A CellTox Green Cytotoxicity Assay to monitor cytotoxicity in HepG2 cells - 16 hour (AID 1224876). Also: nearly all actives have a fitted effect of over 45% in size. Also: potency is read from the fitted curve at half-maximal effect. The gist of the method:
(§3)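 Measurements at 0, 8, 16, 24, 32 and 40 h of treatment captured CellTox Green fluorescence in HepG2 cells that had been co-plated with reagent and preincubated 5 h at 37 C/5% CO2.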

Assay [5] in a line: A CellTox Green Cytotoxicity Assay to monitor cytotoxicity in HepG2 cells - 24 hour (AID 1224878). Also: nearly all actives have a fitted effect of over 45% in size. Also: potency is read from the fitted curve at half-maximal effect. The gist of the method: as §3
Assay [6] is described as follows: A CellTox Green Cytotoxicity Assay to monitor cytotoxicity in HepG2 cells - 40 hour (AID 1224879). Also: nearly all actives have a fitted effect of over 40% in size. Also: potency is read from the fitted curve at half-maximal effect. Summed up: as §3
A short description of assay [7]: qHTS RealTime-Glo MT Cell Viability Assay in HEK293 cells - 0 hour (AID 1224880). Summed up:
(§4)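 HEK293 + NanoLuc + prosubstrate, 600 cells/well; 5 h, 37 C/5% CO2; compound 23 nL in DMSO by pintool; 37 C; luminescence read at 0, 8, 16, 24, 32 and 40 h time points.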

The nature of assay [8]: A CellTox Green Cytotoxicity Assay to monitor cytotoxicity in HepG2 cells - 0 hour (AID 1224882). Also: nearly all actives have a fitted effect of over 35% in size. The gist of the method:
as §3

A short description of assay [9]: A CellTox Green Cytotoxicity Assay to monitor cytotoxicity in HepG2 cells - 32 hour (AID 1224883). Also: nearly all actives have a fitted effect of over 50% in size. Also: potency is read from the fitted curve at half-maximal effect. The gist of the method: as §3
A short description of assay [10]: A CellTox Green Cytotoxicity Assay to monitor cytotoxicity in HEK293 cells - 8 hour (AID 1224884). Also: nearly all actives have a fitted effect of over 35% in size. Also: potency is read from the fitted curve at half-maximal effect. The gist of the method:
as §1

The nature of assay [11]: qHTS RealTime-Glo MT Cell Viability Assay in HEK293 cells - 24 hour (AID 1224886). Also: nearly all actives have a fitted effect of over 50% in size. Also: potency is read from the fitted curve at half-maximal effect. Summed up: as §2
The nature of assay [12]: qHTS RealTime-Glo MT Cell Viability Assay in HEK293 cells - 8 hour (AID 1224887). Also: nearly all actives have a fitted effect of over 50% in size. Also: potency is read from the fitted curve at half-maximal effect. Summed up:
as §4
(In general: qHTS replaces the single test concentration by a dilution series.)

The nature of assay [13]: A CellTox Green Cytotoxicity Assay to monitor cytotoxicity in HEK293 cells - 16 hour (AID 1224888). Also: nearly all actives have a fitted effect of over 35% in size. Also: potency is read from the fitted curve at half-maximal effect. The gist of the method: as §1
The nature of assay [14]: qHTS RealTime-Glo MT Cell Viability Assay in HepG2 cells - 0 hour (AID 1224889). Also: nearly all actives have a fitted effect of over 50% in size. The gist of the method:
(§5)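 Compound treatment began 5 h after plating HepG2 cells (600/well) with NanoLuc luciferase and prosubstrate. Plates stayed at 37 C for 40 h; luminescence was captured at six time points, 0 h through 40 h.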

The nature of assay [15]: A CellTox Green Cytotoxicity Assay to monitor cytotoxicity in HepG2 cells - 8 hour (AID 1224890). Also: nearly all actives have a fitted effect of over 45% in size. Also: potency is read from the fitted curve at half-maximal effect. Summed up: as §3
Assay [16] is described as follows: qHTS RealTime-Glo MT Cell Viability Assay in HepG2 cells - 8 hour (AID 1224873). Also: nearly all actives have a fitted effect of over 55% in size. Also: potency is read from the fitted curve at half-maximal effect. Summed up: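 HepG2 cells (600/well) mixed with RealTime-Glo MT reagent, settled 5 h at 37 C/5% CO2 before compound addition. Nonlytic NanoLuc luminescence from viable-cell prosubstrate reduction read repeatedly during 40 h treatment at 37 C.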
A short description of assay [17]: qHTS RealTime-Glo MT Cell Viability Assay in HEK293 cells - 40 hour (AID 1224874). Also: nearly all actives have a fitted effect of over 50% in size. Also: potency is read from the fitted curve at half-maximal effect. As to conditions: RealTime-Glo luminescence; max response: active compounds read low. Summed up: as §4
Assay [18] is described as follows: qHTS RealTime-Glo MT Cell Viability Assay in HepG2 cells - 32 hour (AID 1224877). Also: nearly all actives have a fitted effect of over 55% in size. Also: potency is read from the fitted curve at half-maximal effect. The gist of the method:
as §5

Assay [19] can be described thus: A CellTox Green Cytotoxicity Assay to monitor cytotoxicity in HEK293 cells - 32 hour (AID 1224881). Also: nearly all actives have a fitted effect of over 40% in size. Also: potency is read from the fitted curve at half-maximal effect. Summed up: as §1
Assay [20] can be described thus: qHTS RealTime-Glo MT Cell Viability Assay in HepG2 cells - 16 hour (AID 1224885). Also: nearly all actives have a fitted effect of over 50% in size. Also: potency is read from the fitted curve at half-maximal effect. Summed up: as §5

Unmarked numbers belong to inactive results. Results filed as inconclusive are left out. Calls of active or inactive are those of the source. Calls follow the shape of the dose curve; as a rule, active = well fitted curve in the direction sought with a large enough effect in the repeat runs; inconclusive = weak or mixed curves; inactive = no such curve, though single readings can be large; an effect the other way counts as inactive or inconclusive.
% is scaled to controls: 0 for no effect and ±100 for the full control effect.

Consider `O=C(Nc1ccc2[nH]ccc2c1)c1cc2cc(F)ccc2n1Cc1cccc(F)c1`, for which the Potency result in [1], in assay [2], in assay [3], in assay [4], in assay [5] and in assay [6] was “inactive” each time. Further, the Potency entry in [7], in assay [8], in [9], in assay [10], in assay [11] and in assay [12] was “inactive” throughout. For the same molecule, the Potency entry in assay [13], in assay [14] and in [15] was “inactive” each time.
In the case of `Cn1[nH]nnc1=S`, the Potency result in [1], in assay [16], in assay [3], in [4], in assay [18] and in [5] was “inactive” throughout. Besides, the Potency result in [6], in [7], in [19], in [8], in assay [9] and in assay [10] was “inactive” throughout. The Potency entry in assay [20], in [11], in assay [13], in assay [14] and in assay [15] was “inactive” in each case. Moreover, the max response in assay [17] was 4.93%.
`Cn1cc(C2=C(c3cn(C4CCN(Cc5ccccn5)CC4)c4ccccc34)C(=O)NC2=O)c2ccccc21`: the Potency result in assay [1], in [2], in assay [3], in assay [5], in [7] and in assay [19] was “inactive” each time. The Potency entry in [8], in assay [9], in assay [11], in assay [12], in [13] and in assay [14] was “inactive” throughout.
For the molecule `CCCOCC(=Nc1ccc(Cl)cc1C(F)(F)F)n1ccnc1`, the Potency in [1] was 48.9 µM (active); in assay [2], 43.6 µM (active); in assay [17], 48.9 µM (active); in assay [3] it was 48.9 µM (active); in [4], 43.6 µM (active); in assay [5], 43.6 µM (active). Further, the Potency was 43.6 µM (active) in assay [6]; 48.9 µM (active) in assay [19]; 54.9 µM (active) in assay [10]; 43.6 µM (active) in [11]; 43.6 µM (active) in [12]; 54.9 µM (active) in [13]. In addition, the Potency entry in [7], in [8] and in [14] was “inactive” throughout.
Take `CCCCCCCCc1ccc(O)cc1`: the Potency in assay [1] was 19.6 µM (active); in assay [2], 4.39 µM (active); in assay [17], 17 µM (active); in [3] it was 17.5 µM (active); in assay [5], 19.6 µM (active); in assay [6], 19.6 µM (active). Moreover, the Potency in [19] is 17.5 µM (active); in assay [9] it was 42.7 µM (active); in assay [10], 43.9 µM (active); in assay [11] it was 4.93 µM (active); in assay [12] it was 6.76 µM (active); in assay [15] it was 17.5 µM (active). For the same molecule, the Potency result in assay [8] and in assay [14] was “inactive” throughout.
Consider `ClC(Cl)=C(c1ccc(Cl)cc1)c1ccc(Cl)cc1`, for which the Potency was 43.6 µM (active) in assay [1] and 56.3 µM (active) in [2]. In addition, the Potency result in assay [16], in [3], in [4], in assay [18], in assay [5] and in [6] was “inactive” throughout. Moreover, the Potency entry in assay [7], in assay [8], in assay [9], in assay [10], in assay [20] and in assay [13] was “inactive” in each case. The Potency entry in [14] and in [15] was “inactive” in each case.
As for `CC(C)(COCC1CO1)COCC1CO1` (stereo not drawn), the Potency entry in assay [1], in [2], in [16], in [3], in assay [4] and in [18] was “inactive” each time. Further, the Potency result in assay [5], in assay [6], in assay [19], in [8], in [10] and in assay [20] was “inactive” throughout. Also, the Potency entry in assay [11], in [13], in [14] and in [15] was “inactive” throughout.
For `Nc1c(Oc2ccccc2)cc(O)c2c1C(=O)c1ccccc1C2=O`, the Potency result in [1], in assay [16], in assay [3], in [4], in [18] and in [5] was “inactive” in each case. In addition, the Potency result in assay [6], in assay [7], in [19], in assay [9], in assay [10] and in [20] was “inactive” in each case. Besides, the Potency result in assay [13], in assay [14] and in assay [15] was “inactive” each time. Further, the Potency in assay [2] is 10.7 µM (active); in [11] it was 21.3 µM (active); in assay [12], 10.7 µM (active).
For `O=C(O)c1cc[c]([Hg][Cl])cc1`, the Potency in [1] was 17.4 µM (active); in assay [16], 34.7 µM (active); in assay [17], 15.5 µM (active); in assay [3] it was 24.5 µM (active); in assay [4], 38.9 µM (active); in [18] it was 24.5 µM (active). Further, the Potency was 27.5 µM (active) in assay [5]; 19.5 µM (active) in assay [6]; 21.9 µM (active) in assay [19]; 21.9 µM (active) in assay [9]; 30.9 µM (active) in assay [20]; 34.7 µM (active) in [12]. Further, the Potency in assay [15] was 38.9 µM (active). Further, the Potency result in assay [7], in assay [8], in [10] and in assay [14] was “inactive” each time.
Consider `c1ccc2c(c1)OCC(C1=NCCN1)O2` (stereo not drawn), for which the Potency is 23.9 µM (active) in [1], 19 µM (active) in assay [17] and 19 µM (active) in assay [19]. Further, the Potency entry in [16], in [3], in assay [4], in [18], in assay [5] and in assay [6] was “inactive” in each case. In addition, the Potency entry in assay [7], in assay [8], in assay [9], in assay [10], in assay [20] and in assay [12] was “inactive” throughout. In addition, the Potency entry in assay [13], in assay [14] and in [15] was “inactive” in each case.
Take `Cc1cc(C(F)(C(F)(F)F)C(F)(F)F)ccc1NC(=O)c1cccc(I)c1C(=O)NC(C)(C)CS(C)(=O)=O`: the Potency result in assay [1], in [2], in [16], in [3], in assay [4] and in [18] was “inactive” in each case. The Potency entry in assay [5], in [6], in assay [7], in assay [19], in assay [8] and in assay [9] was “inactive” throughout. For the same molecule, the Potency result in assay [20], in [13], in [14] and in assay [15] was “inactive” throughout.
Turning to `S=C(SSC(=S)N1CCCCC1)N1CCCCC1`, the Potency in assay [1] was 0.151 µM (active); in [2], 16.9 µM (active); in assay [16], 26.8 µM (active); in assay [18] it was 0.213 µM (active); in assay [6], 0.169 µM (active); in assay [19] it was 0.107 µM (active). In addition, the values for the Potency in assay [9] and in [11] were 0.19 µM (active) and 13.4 µM (active), respectively. Besides, the Potency entry in assay [3], in assay [8], in assay [10], in assay [13] and in [14] was “inactive” in each case.

The values are drawn from PubChem BioAssay (Tox21).
